# From PubChem BioAssay
# TGFb SMAD3 inh: TGF-b pathway inhibition; HepG2 CAGA-GFP TGF-b/SMAD3 reporter, GFP fluorescence, 18 h; TGF-beta stimulated, 500 pg/mL final; Potency, µM (top dose mostly 46.1 µM), for inactives: at the highest dose activity, negative = inhibition, hits mostly inhibitors; 410,000 compounds, 1.2% hits; AID 588855; also: potency is read from the fitted curve at half-maximal effect; % is scaled to controls: 0 for no effect and ±100 for the full control effect; nearly all actives have a fitted effect of over 65% in size
#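 GFP signal (ex488/em500-530) from TGF-beta-stimulated HEPG2 CAGA-GFP cells, 500 pg/mL final, 18 h at 37 degrees C in DMEM plus 1% FBS, normalized to unstimulated and DMSO-stimulated controls.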
# IL1B secr inh: inflammasome signaling inhibition, IL-1 beta readout; THP-1 LPS/ATP IL-1B secretion, AlphaLISA, 16 h; active compounds read low; 360,000 compounds, 4.7% hits; activity change, % at 57.5 µM; in the data active = activity change below about -50%; inconclusive = mostly about -30% to -49%; also: % is scaled to controls: 0 for no effect and ±100 for the full control effect
#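 THP-1 cells pretreated 1 hr with compounds (up to 57.5 uM final), then stimulated with LPS (250 ng/mL final) plus ATP (1.25 mM final); secreted IL-1B measured by AlphaLISA after 16 hr, decreased signal indicating inhibition.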
# DT40 TDP1 CPT: growth inhibition of DT40 Tdp1-/-;hTDP1 cells with camptothecin (screen for TDP1 inhibitors). 420,000 compounds, 12% hits. Potency, µM (highest dose often 46.2 µM), inactives show at the top dose activity change, negative = growth inhibition, usual class: inhibitors. chicken DT40 Tdp1-/-;hTDP1 cells + 20 nM CPT, ATP luminescence, 48 h. AID 686979; also: potency is read from the fitted curve at half-maximal effect; % is scaled to controls: 0 for no effect and ±100 for the full control effect; nearly all actives have a fitted effect of over 55% in size
#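 Chicken DT40 Tdp1-/- cells stably complemented with human TDP1 were seeded at 400 cells/well in medium containing 20 nM camptothecin, exposed to pin-transferred compounds, and grown at 37 °C for at least 48 hr. Viability was read as ATP luminescence.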
# TDP1 block: inhibitors of human tyrosyl-DNA phosphodiesterase TDP1. AID 485290. recombinant TDP1, AlphaScreen DNA substrate cleavage. 350,000 compounds, 0.28% hits. Q9NUW8. Potency, µM (series often up to 130 µM), for inactives: at the highest dose activity change, negative = inhibition, usual class: inhibitors; also: potency is read from the fitted curve at half-maximal effect; % is scaled to controls: 0 for no effect and ±100 for the full control effect; nearly all actives have a fitted effect of over 40% in size
# Target sequence (Q9NUW8 whole entry, looked up): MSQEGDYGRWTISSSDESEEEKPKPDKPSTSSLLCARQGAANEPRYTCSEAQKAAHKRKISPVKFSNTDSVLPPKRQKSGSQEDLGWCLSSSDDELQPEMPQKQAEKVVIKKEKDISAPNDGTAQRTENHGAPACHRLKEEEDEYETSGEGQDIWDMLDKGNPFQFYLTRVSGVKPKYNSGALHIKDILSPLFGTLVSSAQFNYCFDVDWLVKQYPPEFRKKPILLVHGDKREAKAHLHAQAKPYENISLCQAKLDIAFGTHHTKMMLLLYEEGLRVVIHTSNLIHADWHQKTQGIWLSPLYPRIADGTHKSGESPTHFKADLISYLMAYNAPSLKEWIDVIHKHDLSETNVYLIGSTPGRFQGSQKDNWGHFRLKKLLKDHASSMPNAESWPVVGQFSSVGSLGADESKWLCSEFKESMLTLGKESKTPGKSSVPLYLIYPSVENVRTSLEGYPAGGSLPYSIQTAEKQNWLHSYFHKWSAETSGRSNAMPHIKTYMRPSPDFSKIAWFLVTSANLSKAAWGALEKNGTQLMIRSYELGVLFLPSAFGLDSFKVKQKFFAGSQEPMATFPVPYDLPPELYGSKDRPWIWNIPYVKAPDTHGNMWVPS
#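 Steps: enzyme plus compound, 15 min RT; add biotin/phosphotyrosine-FITC oligonucleotide (15 nM final), react 5 min; add donor/acceptor beads (10 ug/ml final), 10 min; read AlphaScreen. Tdp1 at 1 nM final.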
# HepG2 viability: HepG2 cytotoxicity, counter-screen for TGF-b inhibitors. HepG2 CAGA-GFP viability, ATP luminescence, 18 h. Potency, µM (series often up to 46.1 µM), inactives show top-dose activity change, negative = cytotoxicity, usual class: cytotoxic. 410,000 compounds, 0.76% hits; also: potency is read from the fitted curve at half-maximal effect
#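 HepG2 CAGA-GFP cells (1000/well, DMEM with 1% FBS) received compound, then TGF-beta at 500 pg/mL final, and were incubated 18 hours at 37 degrees C. Viability was read by CellTiter-Glo luminescence. Media-only wells were set as complete cell-killing and DMSO as no toxicity.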
# TDP1 cell noCPT: qHTS for Inhibitors of human tyrosyl-DNA phosphodiesterase 1 (TDP1): qHTS in cells in absence of CPT; Potency, µM (highest dose often 46.2 µM), for inactives: at the highest dose activity change, negative = growth inhibition, hits mostly inhibitors; DT40 Tdp1-/- hTDP1 cells, no CPT, ATP luminescence, 48 h; 420,000 compounds, 15% hits; AID 686978, 2013; also: potency is read from the fitted curve at half-maximal effect; % is scaled to controls: 0 for no effect and ±100 for the full control effect; nearly all actives have a fitted effect of over 55% in size
#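 Cells were dispensed at 400 per well, compounds added by pin tool, plates incubated ≥48 hr at 37 °C, then CellTiter-Glo added for 30 min at room temperature before luminescence reading. Line: DT40 Tdp1-/- complemented with hTDP1; camptothecin omitted.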
# Starred values were filed as active, the others as inactive; ? = inconclusive; nt = not tested or not shown; [ ] = dose if it differs, or a comment. Only some compounds are listed: those with a hit (about 18% of all), similar ones and a draw of the others. Unless noted, calls follow the shape of the dose curve; as a rule, active = well fitted curve in the direction sought with a large enough effect; inconclusive = small, poorly fitted or top-dose-only effect, or another doubt; inactive = no such curve, though single readings can be large; an effect the other way counts as inactive or inconclusive.
SMILES,TGFb SMAD3 inh,IL1B secr inh,DT40 TDP1 CPT,TDP1 block,HepG2 viability,TDP1 cell noCPT
CCOCCCNC(=O)c1cnc2sc(N3CCCCC3)nn2c1=O,-0.1%,nt,-13.4%,2.6%,-18.5%,1.4%
O=[N+]([O-])c1ccc(Cl)cc1Sc1cccc2cccnc12,0.8%,19.4,-11.1%,1.1%,-12.0%,?
CC(C)(O)C(=O)NNC(=S)Nc1cccc(C(F)(F)F)c1,5.6%,-9.7,-21.8%,-2.5%,-0.1%,8.8%
Cc1nc(SCC(=O)NC(C)(C#N)C2CC2)c2c(-c3cccs3)csc2n1 (centres undefined),-39.7%,-58.9*,?,5.4%,-41.6%,?
Cc1ccc(C)c(NC(=O)c2cc(S(=O)(=O)NCc3ccccc3)ccc2F)c1,0.9%,nt,?,7.8%,-25.7%,?
CCN(CC)c1ncnc2c1cnn2Cc1ccc(C)cc1,9.9%,0.5,?,nt,-4.5%,11.6µM*
CCNc1ccc(C2(O)C(=O)c3ccccc3C2=O)cc1,22.0%,0.0,12.3%,0.6%,8.2%,6.1%
O=C(COc1ccccc1Cl)Nc1ccccc1C(=O)N1CCCCC1,?,-9.5,?,1.3%,-35.9%,16.4µM*
C=C1C(=O)[C@@]23[C@H](O)C[C@@H]4C(C)(C)CC[C@H](O)[C@]4(C)[C@@H]2C[C@H](O)[C@@H]1[C@H]3O,12.6µM*,?,3.26µM*,2.7%,-77.3%,?
COc1ccc(F)cc1-c1cc(NC=O)c2ncc(-c3cc(OC)c(OC)c(OC)c3)n2c1,?,121.3,2.31µM*,nt,-43.3%,3.26µM*
O=C1CC2(CCN(C(=O)C(=O)c3c[nH]c4ccccc34)CC2)Oc2ccccc21,-16.2%,?,?,3.9%,-6.1%,?
Cc1cccc(C(=O)NC(=S)NNC(=O)COc2ccc(Cl)cc2)c1,-10.2%,25.8,?,8.4%,-13.5%,?
O=C(Nc1nc(-c2ccccc2)cs1)c1cccc([N+](=O)[O-])c1,?,-79.0*,?,7.7%,-13.3%,?
CCOC(=O)c1c(C)c(-c2ccccc2)n(CC(=O)Nc2cc(C)cc(C)c2)c1C,-7.3%,nt,?,-1.0%,-4.5%,?
CC(C)[C@@H](OCc1ccccc1)[C@H](C)/C=N\OC[C@@H](O)[C@@H]1O[C@@H]2OC(C)(C)O[C@@H]2[C@H]1O,nt,nt,nt,7.9%[21 µM],nt,nt
Cc1cc(C)nc(N2CCC(C(=O)Nc3nnc(C)s3)CC2)n1,10.7%,-4.1,-2.5%,2.9%,-3.1%,-1.5%
CO[C@H]1C[C@@H](O[C@@H]2[C@H](C)[C@H](O[C@@H]3O[C@@H](C)C[C@@H](N(C)C)[C@@H]3O)[C@H](C)C[C@]3(CO3)C(=O)[C@H](C)[C@H](O)[C@H](C)[C@H](C)OC(=O)[C@@H]2C)O[C@@H](C)[C@H]1O,nt,nt,nt,6.4%[56.1 µM],nt,nt
Cn1ccc2c(N3c4ccccc4CCc4ccccc43)cc3c(c21)C1CCC3O1 (centres undefined),?,19.2,23.1µM*,nt,7.08µM*,20.6µM*
O=C(NCc1ccccc1CN1CCCC1)C1CCN(C(=O)c2ccc(F)cc2)CC1,23.0%,-23.3,-8.7%,-0.4%[56.1 µM],-3.0%,-9.7%
CCN(c1ccc(C)cc1)S(=O)(=O)c1nnc(NC(=O)C2CCCCC2)s1,nt,nt,?,-6.5%,1.6%,10.3µM*
CCOC(=O)c1cccc(Nc2ncnc3ccc(C)cc23)c1,-15.3%,-14.9,14.6µM*,2.0%,3.1%,20.6µM*
Nc1nc2c(ncn2[C@@H]2O[C@H](CNCC3=Cc4cc(O)ccc4OC3)[C@@H](O)[C@H]2O)c(=O)[nH]1,?,10.4,4.7%,nt,-10.0%,19.1%
COC(=O)c1sc2cccc(F)c2c1S(=O)(=O)NCc1ccc(Cl)cc1,5.3%,nt,-0.1%,5.8%,6.4%,10.6%
COc1ccccc1CCNC(=O)C(=O)NCC1OCCCN1S(=O)(=O)c1ccc(F)cc1C (centres undefined),-4.7%,-8.5,?,1.5%,-8.5%,?
COC(=O)C(C(C)C)N1CC(=O)c2ccccc2S1(=O)=O (centres undefined),-20.9%,nt,nt,13.8%,-5.6%,nt
SMILES,TGFb SMAD3 inh,IL1B secr inh,DT40 TDP1 CPT,TDP1 block,HepG2 viability,TDP1 cell noCPT
COC(=O)[C@@]12C[C@@H](CC(=O)N3CCCC3)C(=O)N(Cc3ccc4c(c3)OCO4)C1=CCC(C)(C)C2,nt,-23.7,?,nt,nt,?
COc1ccc(NC(=O)C2(C)CCN2C(=O)c2ccc(C(C)(C)C)cc2)cc1OC (centres undefined),?,7.5,13µM*,nt,-1.8%,10.3µM*
Cc1ccc(NC(=O)Cn2c(=O)oc3cc(S(=O)(=O)N4CCC(C)CC4)ccc32)cc1C,?,19.5,14.6µM*,4.9%,-92.1%,?
CCOc1ccc(S(=O)(=O)N2CCC(c3ccncc3)CC2)cc1,?,nt,11.6µM*,1.5%,-18.0%,?
CC(C)C[C@@H](CC(=O)N[C@H](CC(=O)N[C@@H]1CCNC[C@H]1C(=O)N[C@H](CC(=O)N[C@@H](CCC(=O)O)CC(=O)O)Cc1ccccc1)C(C)C)NC(=O)[C@@H]1CCCC[C@H]1N,nt,nt,nt,0.0%,nt,nt
CCOC(=O)CCc1c(C)c2cc3c(c(C)c2oc1=O)OCN(CCc1ccccc1OC)C3,-3.7%,nt,29.1µM*,4.9%,-27.1%,?
O=C(C[C@H]1C[C@H](C(=O)N2CCOCC2)[C@@]2(CCC3CCCC3)c3[nH]c4ccc(Cl)cc4c3CCN2C1=O)NCCc1ccccn1,-23.6%,-10.9,16.4µM*,0.3%[56.1 µM],12.0%,16.4µM*
O=C(NCc1ccc2c(c1)OCO2)c1cccc([N+](=O)[O-])c1,49.2%,-1.7,-4.4%,2.1%,-23.3%,-8.2%
COc1ccc(C2SCC(=O)N2c2ccc(OC)cc2)cc1 (centres undefined),-6.7%,1.7,-14.3%,nt,-5.3%,7.3%
NS(=O)(=O)c1ccc(NCc2ccccc2OCc2ccc(F)cc2)cc1,?,-16.0,?,9.2%,-21.5%,18.4µM*
CCc1nnc(NC(=O)Nc2ccc(Cl)cc2)s1,-2.3%,-0.6,-20.9%,-10.3%,-19.7%,?
COc1ccc(CCNC(=O)Cn2c(C)c3cnn(-c4ccccc4)c(=O)c3c2C)cc1OC,-6.2%,nt,-14.2%,5.1%,-3.8%,-5.6%
